Compounds without any hit were thinned out: in the full panel of roughly 83,000, 20% have a hit.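 Plates (96-well) were seeded with cells, treated with compound at one concentration, and incubated for 48 hours before percent growth was determined.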 Values without a mark were called inactive. Activity calls are given as the source filed them. Rule for the calls: active = growth percent below 10; inactive = the rest.
Experiments:
Assay in all cases: NCI-60 one-dose screen, 48 h (100 = growth as untreated, 0 = no growth, -100 = all killed)
Conditions in all cases: 10 µM unless noted
SR leukemia = tested on: SR leukemia
OVCAR-8 ovarian = tested on: OVCAR-8 ovarian
OVCAR-5 ovarian = tested on: OVCAR-5 ovarian
OVCAR-4 ovarian = tested on: OVCAR-4 ovarian
SK-OV-3 ovarian = tested on: SK-OV-3 ovarian
IGROV1 ovarian = tested on: IGROV1 ovarian
OVCAR-3 ovarian = tested on: OVCAR-3 ovarian
HS 578T breast = tested on: HS 578T breast
NCI/ADR-RES ovarian = tested on: NCI/ADR-RES ovarian

SMILES	growth (SR leukemia)	growth (OVCAR-8 ovarian)	growth (OVCAR-5 ovarian) [%]	growth (OVCAR-4 ovarian)	growth (SK-OV-3 ovarian)	growth (IGROV1 ovarian)	growth (OVCAR-3 ovarian)	growth (HS 578T breast)	growth (NCI/ADR-RES ovarian)
NCCNc1nc2ccccc2c2c(=O)c3cccc(F)c3sc12	12.3%	46.5%	81.8	48.3%	78.8%	48%	53.1%	67.6%	53.9%
COc1ccc2sc3c(NCCO)nc4ccccc4c3c(=O)c2c1	83.9%	92.1%	102	114%	110%	113%	122%	95.4%	99.6%
CCOC(=O)C1=C(N)Oc2c(sc3c(C)cccc23)C1c1ccc(OC)cc1 (stereo not drawn)	29.1%	46.6%	75.9	65.5%	57.7%	27.9%	11%	30%	30.8%
NCCCNc1nc2ccccc2c2c(=O)c3cccc(F)c3sc12	-16.7% (active)	29%	66.9	26.2%	58.5%	32.5%	18.5%	52.4%	30.3%
CCCCOc1nc2c(C)cccc2cc1-c1cc(-c2ccc(Cl)cc2)nc(-c2ccc(Cl)cc2)c1	92.2%	97.4%	96.6	110%	103%	105%	111%	92.4%	108%
C/C=C(\C)C(=O)N[C@H]1[C@@H](OC(C)=O)C[C@]2(C)C3CC[C@@]4(C)C(CC[C@@H]4C(C)N(C)C)C3CCC2[C@H]1O (stereo partly drawn)	51%	78.6%	96.7	15.3%	93.6%	66.4%	74.9%	88.6%	67.9%
CCCCOc1nc2ccc(OC)cc2cc1-c1cc(-c2ccc(Cl)cc2)nc(-c2ccc(Cl)cc2)c1	107%	104%	98.7	99.5%	108%	105%	112%	100%	105%
CCOC(=O)c1cn2ncnc(Oc3ccc(NC(=O)NCCN(CC)CC)c(Cl)c3)c2c1C	-26.6% (active)	81%	80.8	90.3%	92.1%	87.3%	68.6%	77.7%	77.6%
CCN(CC)CCCNc1nc2ccccc2c2c(=O)c3cc(Cl)ccc3sc12	-15.7% (active)	61.5%	75.5	45.1%	89.3%	50.7%	40.5%	64.3%	74.1%
CCCCCCn1c(-c2ccc(C(=O)O/N=C(\N)c3ccc4ccccc4c3)cc2)nc(-c2ccccc2)c1-c1ccccc1	-37.7% (active)	64.6%	71.6	56.8%	91%	-48.3% (active)	74.8%	46.8%	3.92% (active)
Cc1cccc(NCc2cn(-c3ccc(C(=O)O)cc3)nc2-c2ccc(C(=O)O)cc2)n1	111%	110%	95.2	105%	110%	105%	106%	96.9%	108%
C/C(=N/NC(N)=S)c1sc(Nc2cccc(Cl)c2)nc1C	90.1%	97.5%	86.8	63.6%	116%	86%	76.8%	88.2%	86.7%
CCOC(=O)C1=C(N)Oc2c(sc3c(C)cccc23)C1c1ccc(F)cc1 (stereo not drawn)	5.82% (active)	19%	27.9	42.7%	60%	16.9%	-32.9% (active)	13.6%	6.4% (active)
NCCCNc1nc2ccccc2c2c(=O)c3cc(F)cc(Cl)c3sc12	-17.3% (active)	5.77% (active)	96.6	-65.3% (active)	102%	80%	102%	88.3%	85.5%
O=[N+]([O-])c1ccc(Oc2nc(Nc3ccc(O[C@H]4CO[C@H]5[C@@H]4OC[C@@H]5O)c(Cl)c3)ncc2F)c(Cl)c1	10.5%	32.5%	43.2	34.4%	9.64% (active)	-13% (active)	31.1%	-2.68% (active)	81.3%
O=c1c2cccc(F)c2sc2c(NCCCNCCO)nc3ccccc3c12	-16.6% (active)	32%	61.8	34.9%	56.2%	24.2%	30.1%	37.8%	31.5%
Cc1ccc2sc3c(NCCCN)nc4ccccc4c3c(=O)c2c1	-31.8% (active)	38.3%	85.8	28%	90.2%	65.7%	2.61% (active)	59.8%	39.4%
CCOC(=O)c1sc2ncc(-c3ccc(OC)cc3)n2c1C	104%	91.6%	105	97.5%	78.7%	81.4%	108%	94.1%	92.3%
CC1=C(C)C(=O)C(Nc2cccc(C(=O)OC(C)(C)C)c2)=C(Br)C1=O	15.9%	92.4%	99.9	88.8%	93.2%	86.7%	77.7%	92.8%	94.7%
N#C/C(=C\c1ccc(F)cc1)n1nc2cccc(F)c2n1	13.7%	81.2%	79.7	34%	74.9%	73.1%	-3.76% (active)	27.6%	8.9% (active)
COc1cc2cc(Oc3ccc(NC(=O)Nc4ccc(F)c(C(F)(F)F)c4)cc3)c(C)nc2cc1OCCN1CCOCC1	-15.2% (active)	13.8%	66.9	27.3%	41.3%	32.7%	13%	65.8%	12%
O=c1c2cc(F)ccc2sc2c(N3CCNCC3)nc3ccccc3c12	-56.3% (active)	11%	73.1	-22.2% (active)	84.4%	48%	-79.6% (active)	46.3%	18.7%
N#Cc1cccc(NC(=O)c2cc(-c3ccc(F)cc3F)ccc2O)c1	12.8%	16.8%	36.8	22.1%	6.59% (active)	29%	1.29% (active)	16%	4.93% (active)
Cc1c(C(=O)NCCCc2ccccc2)sc2ncc(-c3ccc(Br)cc3)n12	106%	105%	107	111%	99.5%	100%	112%	104%	107%
COc1ccc2nc(NCCCNCCO)c3sc4ccc(F)cc4c(=O)c3c2c1	-35.1% (active)	6.89% (active)	81.7	-54.3% (active)	90.1%	41.3%	-64.6% (active)	63.5%	30.3%
CC(C)C(=O)Nc1ccc(-c2nc(-c3cccc(OCCN4CCOCC4)c3)c(-c3ccnc(Br)c3)[nH]2)cc1	-3.9% (active)	51.8%	75.2	60%	73.6%	68.7%	63.3%	-26% (active)	91.7%
O=C1/C(=C/c2ccccc2[N+](=O)[O-])Oc2ccc(O)c(O)c21	36.1%	25.5%	48.8	47.9%	93.1%	48.5%	35.1%	21.1%	37.6%

Source: PubChem BioAssay (NCI)
